HT1080 IDH1KD tx = kills HT-1080 cells with IDH1 knockdown | HT-1080 IDH1 knockdown viability, ATP luminescence, 48 h | Potency, µM (series often up to 46.1 µM), inactives show at the top dose activity, negative = toxicity, hits mostly cytotoxic | 360,000 compounds, 2% hits | AID 686971;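 note: potency is the fitted concentration of half-maximal effect; 0% = DMSO wells and -100% = cell-free medium wells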
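CellTiter-Glo luminescence after 48 h compound exposure at 37 degrees C of IDH1-knockdown HT-1080 cells in 5% FBS RPMI. %Activity scaled between DMSO wells and cell-free media wells, with curves fitted and assigned curve classes.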
TDP1 cell CPT = growth inhibition of DT40 Tdp1-/-;hTDP1 cells with camptothecin (screen for TDP1 inhibitors). chicken DT40 Tdp1-/-;hTDP1 cells + 20 nM CPT, ATP luminescence, 48 h. Potency, µM (series often up to 46.2 µM), inactives show at the highest dose activity change, negative = growth inhibition, usual class: inhibitors. 420,000 compounds, 12% hits; note: potency is the fitted concentration of half-maximal effect; nearly all actives have a fitted effect of over 55% in size
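Cell growth measured by CellTiter-Glo luminescence after a minimum 48 h, 37 C compound exposure with 20 nM CPT in Tdp1-knockout DT40 cells stably expressing hTDP1, seeded 400/well; qHTS titration format.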
HT1080-NT tox = kills 2HG-producing HT-1080-NT fibrosarcoma cells | HT-1080-NT fibrosarcoma viability, CellTiter-Glo ATP luminescence, 48 h | Potency, µM (highest dose often 46.1 µM), for inactives: at the top dose activity, negative = less viability, most hits filed as cytotoxic | 360,000 compounds, 1.6% hits;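 note: NT is the 2HG producing partner of a matched IDH1 knockdown line; potency is the fitted concentration of half-maximal effect; 0% = DMSO-treated cells and -100% = media-only wells without cells; nearly all actives have a fitted effect of over 55% in size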
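Viability of the 2HG-overproducing fibrosarcoma line after 48 hours of compound exposure at 37 degrees C was determined by luminescence with CellTiter-Glo, and concentration-effect curves were then fitted and categorized.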
DT40 TDP1 no CPT = qHTS for Inhibitors of human tyrosyl-DNA phosphodiesterase 1 (TDP1): qHTS in cells in absence of CPT; DT40 Tdp1-/- hTDP1 cells, no CPT, ATP luminescence, 48 h; Potency, µM (titrated, usually from 46.2 µM), inactives show at the top dose activity change, negative = growth inhibition, actives largely listed as inhibitors; 420,000 compounds, 15% hits; AID 686978, 2013; note: potency is the fitted concentration of half-maximal effect; nearly all actives have a fitted effect of over 55% in size
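Chicken DT40 Tdp1-/- cells stably complemented with human TDP1 were seeded at 400 cells/well with DMSO in place of 20 nM camptothecin. After compound pinning, cells grew at least 48 hr at 37 °C; viability read by CellTiter-Glo luminescence.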
IL-1B inflam inh = blocks inflammasome-driven IL-1 beta release; activity change, % at 57.5 µM; 360,000 compounds, 4.7% hits; THP-1 LPS/ATP IL-1B secretion, AlphaLISA, 16 h; stronger effect = lower value; in the data active = activity change below about -50%; inconclusive = mostly about -30% to -49%
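THP-1 cells pretreated 1 hr with compounds (up to 57.5 uM final), then stimulated with LPS (250 ng/mL final) plus ATP (1.25 mM final); secreted IL-1B measured by AlphaLISA after 16 hr, decreased signal indicating inhibition.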
Starred values were filed as active, the others as inactive; i = inactive; ? = inconclusive; / = no result shown. In the library only some 19% were active in any assay of this set; here they are far more common. Unless noted, calls come from the whole dose curve; as a rule, active = well fitted curve in the direction sought with a large enough effect; inconclusive = small, poorly fitted or top-dose-only effect, or another doubt; inactive = no such curve, though single readings can be large; an effect the other way counts as inactive or inconclusive. Unless noted, % is set by controls: 0 for no effect and ±100 for the full control effect.

SMILES | HT1080 IDH1KD tx | TDP1 cell CPT | HT1080-NT tox | DT40 TDP1 no CPT | IL-1B inflam inh
O=C1/C(=C/c2ccccc2[N+](=O)[O-])COc2ccccc21 | 18µM* | 2.6µM* | 8.2µM* | ? | -104*
Cc1cc(O)ccc1NC(=O)Cc1cccc2ccccc12 | -16% | -16% | 0% | -4% | 12
COc1ccccc1-c1nc(C#N)c(N2CC(C)CC(C)C2)o1 (stereo not given) | -1% | ? | -2% | 18µM* | -6
Cc1nnc(-c2cccc(C(F)(F)F)c2)nc1N1CCOCC1 | -9% | 5% | -20% | 15µM* | -3
COc1cccc(-c2ccc3ncnc(NCc4ccccc4)c3c2)c1 | / | ? | / | 21µM* | /
COC(=O)c1ccc(C)c(NC(=O)CCNC(=O)c2ccc([N+](=O)[O-])cc2)c1 | 10% | -13% | 5% | -9% | 10
Oc1ccc(/C=N/Nc2ccc(C(F)(F)F)cn2)cc1 | ? | ? | ? | -22% | -95*
O=C(Cc1c[nH]c2ccccc12)Nc1ccccc1N1CCOCC1 | -11% | ? | -7% | ? | 0
Cc1c(C#N)c(NC(=O)CCl)n(Cc2ccc(F)cc2)c1C | ? | 5.2µM* | ? | 5.8µM* | -77*
Cc1nc2ccccc2n1C(=O)N(C)C | 8% | 9% | 6% | -4% | 4
CCCCCCCCCCCCCCCC(=O)OC[C@H](O)[C@H]1OC(=O)C(O)=C1O | / | 10% | / | -2% | /
Cc1oc(-c2cc(F)ccc2F)nc1CN1CCCN(C(=O)c2ccco2)CC1 | -8% | -25% | 0% | ? | -7
CCC(C)c1ccc(NC(=S)NCc2ccccc2OC)cc1 (stereo not given) | -20% | ? | -27% | 23µM* | 22
COc1cccc(CNCCSc2nnnn2C)c1OCc1ccc(Cl)cc1 | / | 21µM* | / | ? | /
CCOc1ccc(OCC)c(NC(=O)c2nnn(CC(=O)Nc3cc(C)cc(C)c3)c2N)c1 | 21µM* | -23% | ? | -25% | -14
Cc1noc(C)c1-c1ccc(C(=O)NCCN2CCOCC2)c2occc12 | 5% | ? | 8% | 29µM* | 0
O=C(NC1CCC(C(=O)O)CC1)OCc1ccccc1 (stereo not given) | 13% | 3% | 9% | -7% | 4
COc1ccc(-c2nc(Cn3c(SCc4ccc(F)cc4)nc4cccnc43)c(C)o2)cc1 | / | 2.9µM* | / | 2.6µM* | /
CCOC(=O)c1cc(-c2ccc(C)cc2)n(CCC(=O)Nc2ccc(C(C)C)cc2)c1C | / | 5.2µM* | / | 5.2µM* | /
COc1ccc(OC)c(CCNC(=O)c2cnn(-c3ccccc3)c2C2CCN(C(=O)OC(C)(C)C)CC2)c1 | / | 13µM* | / | 23µM* | /
C=CCOc1ccc(CN(C)CC(O)COc2ccc(CCC(C)=O)cc2)cc1 (stereo not given) | -7% | ? | -16% | 16µM* | -17
COc1ccc(CCNC(=O)CCN2C(=O)c3cccc4cccc(c34)C2=O)cc1OC | 13% | ? | 8% | 10% | -2
COc1ccc(CCNC(=O)CCCn2c(=O)c3cccn3c3ccccc32)cc1OC | / | 16µM* | / | 13µM* | /
CCc1nc2c(OCc3ccccc3)cccn2c1N(C)C(=O)c1ccc(OC)cc1 | 28% | -23% | ? | ? | 23
COCCNc1nc(NCCN2CCNC2=O)c2sc(-c3ccccc3)cc2n1 | 12% | 26µM* | ? | 21µM* | /
SMILES | HT1080 IDH1KD tx | TDP1 cell CPT | HT1080-NT tox | DT40 TDP1 no CPT | IL-1B inflam inh
O=C(Nc1cccc(C(F)(F)F)c1)c1csc([C@@H]2O[C@H](CO)[C@@H](O)[C@H]2O)n1 | -2% | ? | 6% | ? | 8
COc1cccc(C(=O)NC2CCN(CC(=O)Nc3ccccc3Cl)CC2)c1 | -3% | ? | -3% | ? | 32
C[n+]1ccc(/C=C/c2ccc([N+](C)(C)C)cc2)c2ccccc21 | / | 0.14µM* | / | 0.16µM* | /
Cc1cc(Br)cc2c(C(=O)Nc3c(C)n(C)n(-c4ccccc4)c3=O)cc(-c3cccs3)nc12 | -27% | 23µM* | ? | 16µM* | 38
COc1ccc2ccccc2c1-c1csc(N)n1 | 8% | -2% | -3% | -9% | -13
CC1(C(=O)Nc2cccc(C(F)(F)F)c2)Cc2ccccc2C(=O)O1 (stereo not given) | / | -25% | / | -27% | /
Cc1csc(SCC(=O)c2cc(C)n(Cc3cccs3)c2C)n1 | ? | 18µM* | -10% | -78% | -1
CCOC(=O)c1c(C)oc2nc(C)nc(NCc3ccccc3OC)c12 | / | 12µM* | / | 15µM* | /
Cc1cccc(C(=O)Nc2ccccc2OCc2cc(=O)n3c(C)csc3n2)c1 | / | 0% | / | -3% | /
CCOC(=O)c1c(C)oc2nc(C)nc(NCc3ccccc3Cl)c12 | / | 16µM* | / | ? | /
COc1ccc(CCNC(=O)c2cc(-c3ccc(C)c(C)c3O)n[nH]2)cc1OC | ? | 21µM* | -27% | 16µM* | ?
CN(C)c1ccc(/C=N/n2c(C3CCCCC3)n[nH]c2=S)cc1 | -12% | ? | -16% | 16µM* | -62*
COc1ccc(/C=C/C(=O)c2ccc(OC)cc2OC)cc1 | -29% | ? | -26% | ? | -105*
O=C(N1CCN(c2ccccc2)CC1)C12CC3CC(CC(C3)C1)C2 | -4% | -18% | -2% | ? | 6
COc1cc(OC)c(NC(=O)Nc2nnc(N(C)C3CCCCC3)s2)cc1Cl | / | 21µM* | / | 8.2µM* | /
O=C(CCNc1ccccc1)c1cccc([N+](=O)[O-])c1 | ? | 18µM* | -7% | 16µM* | -5
Cc1ccc(OCC(=O)Nc2ccc3oc(=O)ccc3c2)c(C)c1 | -10% | ? | -19% | ? | -7
Cc1sc2nc(SCC(=O)N(C)Cc3ccccc3)n(-c3ccccc3)c(=O)c2c1C | 2% | ? | 0% | ? | 10
C[C@H](NC(=O)c1nc[nH]c1C(=O)NCc1ccccc1)C(=O)OC(C)(C)C | 1% | ? | 0% | ? | -8
O=C(CCNS(=O)(=O)c1ccccc1)NNC(=O)COc1ccc(Cl)cc1 | 1% | -7% | 2% | -16% | -14
CC(C)C1C(=O)N(Cc2cn(CC3CCCCC3)nn2)CCS(=O)(=O)N1Cc1ccc(-c2ccc(F)cc2)cc1 (stereo not given) | ? | -20% | ? | 9.2µM* | -23

Source: PubChem BioAssay (National Center for Advancing Translational Sciences (NCATS))
